Structures are written as SMILES. Unmarked numbers belong to inactive results. Activity calls are given as the source filed them. The call rests on the fitted dose curve; in most records, active means well fitted curve in the direction sought with a large enough effect in the repeat runs; inconclusive means weak or mixed curves; inactive means flat fitted curve, though single readings scatter.
On the % scale 0 is the no-effect control and ±100 the full control effect.

The experiment is described as follows: qHTS assay to test for compound auto fluorescence at 460 nm (blue) in HepG2 cell free culture (AID 720685). The note with it: Cell-free culture medium, blue autofluorescence 405/460 nm; series mostly up to 91.3 µM. A digest of the protocol:
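Cell-free plates of MEM plus 10% FBS received 23 nL compound or DMSO vehicle; blue-channel (405/460 nm) intensity scored against triamterene as reference fluorophore.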
Regarding `O=c1[nH]c(=O)c2ccccc2o1`, the molecule was classed as inactive.

As for `Cc1cc(O)c2c(c1)C(=O)c1cccc(O)c1C2=O`, the molecule was classed as inactive.

Regarding `FC(F)(F)/C(=N\OCC1OCCO1)c1ccc(Cl)cc1`, the call was inactive.

For `CC(C)=CC(C)(C)C`, the molecule was called inactive.

For `C=CCOCC(CO)(COCC=C)COCC=C`, the molecule was called inactive.

For `C[C@H](CCC(=O)NCC(=O)O)[C@H]1CC[C@H]2[C@@H]3[C@H](O)C[C@@H]4C[C@H](O)CC[C@]4(C)[C@H]3C[C@H](O)[C@]12C`, the molecule was called inactive.

With `O=S(=O)(O)CCO`, the result was inactive.

In the case of `C[N+](C)(C)CC(O)CCl` (stereo not given), the call was inactive.

Turning to `CN(C)CCOCCN(C)CCO`, the call was inactive.

In the case of `CN(C)CCCNCCC#N`, the result was inactive.

As to `C=CC(C)(O)CC/C=C(\C)CC` (stereo not given), the call was inactive.

With `O=C(Nc1cccc(C2=NCCN2)c1)Nc1cccc(C2=NCCN2)c1`, the molecule was classed as inactive.

As for `CC(C)(c1ccc(Oc2ccc3c(c2)C(=O)OC3=O)cc1)c1ccc(Oc2ccc3c(c2)C(=O)OC3=O)cc1`, the call was inactive.

In the case of `CO/N=C(/C(=O)N[C@@H]1C(=O)N2C(C(=O)O)=C(Cn3nnc(C)n3)CS[C@H]12)c1csc(N)n1`, the molecule was called inactive.

For the molecule `CC(=O)OCCCc1ccccc1`, the outcome was inactive.

For the molecule `COc1cc2c3cc1Oc1cc(ccc1O)C[C@@H]1c4c(cc(OC)c(O)c4Oc4ccc(cc4)C[C@@H]3N(C)CC2)CC[N+]1(C)C`, the molecule was called inactive.

For the molecule `SCCSCCS`, the molecule was classed as inactive.

Consider `CC1=NN(c2ccc(S(=O)(=O)O)cc2)C(=O)C1N=Nc1ccccc1` (stereo not given), for which the molecule was called inactive.

For `CCNC(=O)NCCCOc1cccc(CN2CCCCC2)c1`, the result was inactive.

For the molecule `C1CCN2C[C@@H]3C[C@@H](CN4CCCC[C@@H]34)[C@H]2C1`, the fluorescence, % of fluorescent control is 0.101% [at 18.6 µM].
